Records with an inconclusive call do not appear. Calls of active or inactive are those of the source. Unless noted, the limit is not given here; nearly all actives have AC50 up to about 37 µM.
Assay: growth inhibition of DIPG glioma cells, dose response, cell-based, SU-DIPG-XVII, MIPE5.0, CellTiter-Glo, qHTS (AID 1347060; cut-off not given, nearly all actives have AC50 up to about 26 µM;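 as to AC50: cells exposed to compound for 48 hours before viability readout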)
Details: SU-DIPG-XVII viability, CellTiter-Glo ATP luminescence
With `CN(C)CC/C=C1/c2ccccc2COc2ccc(CC(=O)O)cc21` the outcome was “inactive”.
For `Cc1ccsc1C(=CCCN1CCC[C@@H](C(=O)O)C1)c1sccc1C`, the outcome was “inactive”.
In the case of `Cn1c(NCCN(CCO)CCCc2ccc([N+](=O)[O-])cc2)cc(=O)n(C)c1=O`, the outcome is reported as “inactive”.
For `Clc1ccc2nsnc2c1NC1=NCCN1`, the outcome was “inactive”.
With `COc1cc(C(=O)NS(=O)(=O)c2ccccc2C)ccc1Cc1cn(C)c2ccc(NC(=O)OC3CCCC3)cc12` the outcome was “inactive”.
For `NC(=O)OCC(COC(N)=O)c1ccccc1`, the outcome was “inactive”.
In the case of `COc1cccc2c1C(=O)c1c(O)c3c(c(O)c1C2=O)C[C@@](O)(C(=O)CO)C[C@@H]3O[C@H]1C[C@H](N)[C@H](O)[C@H](C)O1`, the AC50 is reported as 0.235 µM (active).
With `Cc1nc2ccc(CN(C)c3ccc(C(=O)N[C@@H](CCC(=O)O)C(=O)O)s3)cc2c(=O)[nH]1` the outcome was “inactive”.
For `Nc1nc(F)nc2c1ncn2[C@@H]1O[C@H](CO)[C@@H](O)[C@@H]1O`, the AC50 was 10.5 µM (active).
With `O=C1N(c2ccccc2)c2ccccc2C1(Cc1ccncc1)Cc1ccncc1` the outcome was “inactive”.
For `CC(=O)[C@]1(O)Cc2c(O)c3c(c(O)c2[C@@H](O[C@H]2C[C@H](N)[C@H](O)[C@H](C)O2)C1)C(=O)c1ccccc1C3=O`, the AC50 was 0.372 µM (active).
With `CN(CCOc1ccc(NS(C)(=O)=O)cc1)CCc1ccc(NS(C)(=O)=O)cc1` the outcome was “inactive”.

Assay: growth inhibition of DIPG glioma cells, dose response, cell-based, SU-DIPG-XIII, MIPE4.0, CellTiter-Glo, qHTS (AID 1347061);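 also: cells exposed to compound for 48 hours before readout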
Details: SU-DIPG-XIII viability, CellTiter-Glo ATP luminescence
For `CN(C)CC/C=C1/c2ccccc2COc2ccc(CC(=O)O)cc21`, the outcome was “inactive”.
With `CCOC(=O)[C@H](CCc1ccccc1)N[C@@H](C)C(=O)N1[C@H](C(=O)O)C[C@@H]2CCC[C@@H]21` the AC50 was 8.33 µM (active).
In the case of `O=C1CCc2ccc(OCCCCN3CCN(c4cccc(Cl)c4Cl)CC3)cc2N1`, the outcome is reported as “inactive”.
With `CC(c1cc2ccccc2s1)N(O)C(N)=O` (stereo unspecified) the outcome was “inactive”.
For `CN1CCN(CCCN2c3ccccc3Sc3ccc(Cl)cc32)CC1`, the AC50 was 0.0105 µM (active).
For `Cc1ncc([N+](=O)[O-])n1CCO`, the outcome was “inactive”.
With `Clc1ccc2nsnc2c1NC1=NCCN1` the outcome was “inactive”.
In the case of `Cc1cn([C@H]2C=C[C@@H](CO)O2)c(=O)[nH]c1=O`, the outcome is reported as “inactive”.
For `NC(=O)OCC(COC(N)=O)c1ccccc1`, the outcome was “inactive”.
For `CC(=O)Oc1ccccc1C(=O)Nc1ncc([N+](=O)[O-])s1`, the AC50 was 27 µM (active).
For `CN(C/C=C/C#CC(C)(C)C)Cc1cccc2ccccc12`, the outcome was “inactive”.
For `CC(C)c1nc(CN(C)C(=O)N[C@H](C(=O)N[C@@H](Cc2ccccc2)C[C@H](O)[C@H](Cc2ccccc2)NC(=O)OCc2cncs2)C(C)C)cs1`, the outcome was “inactive”.
For `COc1cc2nc(N3CCN(C(=O)C4COc5ccccc5O4)CC3)nc(N)c2cc1OC` (stereo unspecified), the outcome was “inactive”.
In the case of `Cc1nc2n(c(=O)c1CCN1CCC(c3noc4cc(F)ccc34)CC1)CCCC2`, the outcome is reported as “inactive”.
For `O=C1N(c2ccccc2)c2ccccc2C1(Cc1ccncc1)Cc1ccncc1`, the outcome was “inactive”.
For `CC(=O)[C@]1(O)Cc2c(O)c3c(c(O)c2[C@@H](O[C@H]2C[C@H](N)[C@H](O)[C@H](C)O2)C1)C(=O)c1ccccc1C3=O`, the AC50 was 3.32 µM (active).
With `CN(CCOc1ccc(NS(C)(=O)=O)cc1)CCc1ccc(NS(C)(=O)=O)cc1` the outcome was “inactive”.

Assay: growth inhibition of DIPG glioma cells, dose response, cell-based, JHH-DIPG-1, MIPE4.0, CellTiter-Glo, qHTS (AID 1347062; cut-off not given, nearly all actives have AC50 up to about 27 µM;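 as to AC50: cells exposed to compound for two days before readout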)
Details: JHH-DIPG-1 viability, CellTiter-Glo ATP luminescence
In the case of `CN(C)CC/C=C1/c2ccccc2COc2ccc(CC(=O)O)cc21`, the outcome is reported as “inactive”.
With `CCOC(=O)[C@H](CCc1ccccc1)N[C@@H](C)C(=O)N1[C@H](C(=O)O)C[C@@H]2CCC[C@@H]21` the AC50 was 16.6 µM (active).
With `O=C1CCc2ccc(OCCCCN3CCN(c4cccc(Cl)c4Cl)CC3)cc2N1` the outcome was “inactive”.
In the case of `CC(c1cc2ccccc2s1)N(O)C(N)=O` (stereo unspecified), the outcome is reported as “inactive”.
With `CN1CCN(CCCN2c3ccccc3Sc3ccc(Cl)cc32)CC1` the AC50 was 7.43 µM (active).
For `Cc1ncc([N+](=O)[O-])n1CCO`, the outcome was “inactive”.
For `Cc1cn([C@H]2C=C[C@@H](CO)O2)c(=O)[nH]c1=O`, the outcome was “inactive”.
In the case of `CN1[C@@H]2CC[C@H]1CC(OC(=O)c1c[nH]c3ccccc13)C2` (stereo partly specified), the outcome is reported as “inactive”.
With `NC(=O)OCC(COC(N)=O)c1ccccc1` the outcome was “inactive”.
With `COc1cccc2c1C(=O)c1c(O)c3c(c(O)c1C2=O)C[C@@](O)(C(=O)CO)C[C@@H]3O[C@H]1C[C@H](N)[C@H](O)[C@H](C)O1` the AC50 was 0.332 µM (active).
For `CC(=O)Oc1ccccc1C(=O)Nc1ncc([N+](=O)[O-])s1`, the AC50 was 38.2 µM (active).
In the case of `CN(C/C=C/C#CC(C)(C)C)Cc1cccc2ccccc12`, the outcome is reported as “inactive”.
In the case of `CC(C)c1nc(CN(C)C(=O)N[C@H](C(=O)N[C@@H](Cc2ccccc2)C[C@H](O)[C@H](Cc2ccccc2)NC(=O)OCc2cncs2)C(C)C)cs1`, the outcome is reported as “inactive”.
In the case of `Cc1nc2ccc(CN(C)c3ccc(C(=O)N[C@@H](CCC(=O)O)C(=O)O)s3)cc2c(=O)[nH]1`, the outcome is reported as “inactive”.
With `O=C1N(c2ccccc2)c2ccccc2C1(Cc1ccncc1)Cc1ccncc1` the outcome was “inactive”.
For `CC(=O)[C@]1(O)Cc2c(O)c3c(c(O)c2[C@@H](O[C@H]2C[C@H](N)[C@H](O)[C@H](C)O2)C1)C(=O)c1ccccc1C3=O`, the AC50 was 0.526 µM (active).
For `CN(CCOc1ccc(NS(C)(=O)=O)cc1)CCc1ccc(NS(C)(=O)=O)cc1`, the outcome was “inactive”.

From PubChem BioAssay
